# Results: PubChem BioAssay AID1851 (National Center for Advancing Translational Sciences (NCATS), 2009)
# About 5,100 (32%) of roughly 16,000 compounds were called active. About 25% were inconclusive and are not listed. The call rests on the fitted dose curve; in most records, active means well fitted curve in the direction sought with a large enough effect; inconclusive means small, poorly fitted or top-dose-only effect, or effect the other way; inactive means no such curve, though single readings can be large or run the other way. The list shows a part of the results.
# Molecular target: Cytochrome P450 3A4 (Homo sapiens) (UniProt P08684)
# Sequence (P08684 whole entry, looked up): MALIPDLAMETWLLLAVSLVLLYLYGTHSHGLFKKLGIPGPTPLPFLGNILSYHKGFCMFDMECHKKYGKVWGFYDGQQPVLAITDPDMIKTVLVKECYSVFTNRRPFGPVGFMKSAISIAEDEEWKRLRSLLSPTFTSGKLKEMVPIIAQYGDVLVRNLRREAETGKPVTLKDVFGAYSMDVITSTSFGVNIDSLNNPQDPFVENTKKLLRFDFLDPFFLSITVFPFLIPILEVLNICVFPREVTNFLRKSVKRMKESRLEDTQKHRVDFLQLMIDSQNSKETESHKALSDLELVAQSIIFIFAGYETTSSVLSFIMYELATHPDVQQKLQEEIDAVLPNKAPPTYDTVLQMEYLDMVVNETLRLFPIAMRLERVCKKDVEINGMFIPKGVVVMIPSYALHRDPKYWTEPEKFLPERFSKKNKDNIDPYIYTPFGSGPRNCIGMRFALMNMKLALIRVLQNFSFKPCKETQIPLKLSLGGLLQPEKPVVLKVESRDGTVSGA
# Test: Cytochrome panel assay with activity outcomes
# Conditions: recombinant CYP, pro-luciferin dealkylation, luminescence, p450-cyp3a4; series mostly up to 57.1 µM; activity, negative = inhibition: at the top concentration
# On the % scale 0 is the no-effect control and ±100 the full control effect.
SMILES,"activity, negative = inhibition",AC50
CCOC(=O)N1CCN(C(=O)c2cccn3c(=O)c4cc(Cl)ccc4nc23)CC1,6.16% (inactive),–
C#C[C@H](N)CCC(=O)O,-4.49% (inactive),–
O=C(c1cccc(F)c1)N1CCC2(CCCN(Cc3nccs3)C2)CC1,–,10 µM (active)
CN(Cc1ccco1)c1ccnc(-c2cccc(C#N)c2)n1,–,12.6 µM (active)
CCCCCCCCOC1OC(CO)C(O)C(O)C1NC(C)=O (centres undefined),-7.28% (inactive),–
c1ccc2c(c1)ncn2-c1ccc(-c2ccnc(-c3ccncc3)n2)cc1,–,0.501 µM (active)
N#Cc1cccc(-c2nccc(NCc3cccnc3)n2)c1,–,0.794 µM (active)
CCOC(=O)Cc1cc(=O)n2[nH]c(C)c(-c3ccccc3)c2n1,-6.13% (inactive),–
CC(C)(C)N(NC(=O)Nc1ccccc1)C(=O)c1ccccc1Cl,–,14.1 µM (active)
O=C(CSc1nc2ccccc2o1)Nc1ccccc1N1CCCCCC1,–,3.98 µM (active)
CCOc1ccc(-n2c(N)c(C(=O)NCc3cccnc3)sc2=S)cc1,–,2 µM (active)
Cc1cc2cc(C)c3nnc(SCC(=O)NCc4ccc5c(c4)OCO5)n3c2cc1C,–,0.562 µM (active)
CC(=O)Nc1c(C)nn(-c2ccc(C)c(C)c2)c1C,-3.89% [at 11.4 µM] (inactive),–
Cc1ccc(S(=O)(=O)N2CCN(C(=O)CN3CCN(C)CC3)C2)cc1,-21.9% (inactive),–
COCCN(C(=O)Nc1ccc(OC)cc1OC)C1CCN(C(C)=O)CC1,-11.9% (inactive),–
O=C(NCCc1ccc(Cl)cc1)Nc1cccc(Cl)c1,–,14.1 µM (active)
COc1ccccc1CNc1ccnc(-c2cccc(C#N)c2)n1,–,3.98 µM (active)
Cc1nnsc1SCC(=O)O,-4.96% (inactive),–
Nc1nnc(C(c2ccccc2)c2ccccc2)s1,13.5% (inactive),–
O=C(NNC(=O)c1ccccc1)C(=O)N1CCCCC1,11.6% (inactive),–
CN(Cc1cnc2nc(N)nc(N)c2n1)c1ccc(C(=O)N[C@H](CCC(=O)O)C(=O)O)cc1,1.58% [at 25.6 µM] (inactive),–
O=c1cc(-c2ccccc2)[nH]c2nc(Cl)ccc12,-5.23% (inactive),–
NC(=O)CSc1nc2sc(-c3ccccc3)cc2c(=O)n1N,-22% [at 2.29 µM] (inactive),–

SMILES,"activity, negative = inhibition",AC50
CCC(C)NC(=O)C1CC(c2ccc(OC)cc2)=NO1 (centres undefined),20.4% (inactive),–
Cc1cccc(C)c1NC(=O)/C(C#N)=C/c1cccs1,–,20 µM (active)
CCc1ccc(N2CC(C(=O)N/N=C/c3cccc([N+](=O)[O-])c3)CC2=O)cc1 (centres undefined),-50% (inactive),–
COc1ccc(CCNC(=O)C2CCN(S(=O)(=O)N3CC(C)CC(C)C3)CC2)cc1OC (centres undefined),–,7.08 µM (active)
CS(=O)(=O)N1CCC2(CC1)CN(Cc1nccs1)C2,7.56% (inactive),–
CCOC(=O)c1cc(-c2ccc(Cl)cc2)nc2c1c(C)nn2CCC#N,–,25.1 µM (active)
COCCNc1ncnc2ccc(-c3cccc(OC)c3)cc12,–,12.6 µM (active)
COc1cccc([C@@H]2Oc3ccc(OC)cc3C(=O)[C@H]2O)c1,–,3.98 µM (active)
Cc1c(Cl)cccc1NC(=O)c1ccc(-n2ccnc2)nc1,–,0.0398 µM (active)
CCN(CC)S(=O)(=O)N1CCC(C(=O)NCc2ccc(C)cc2)CC1,–,11.2 µM (active)
COc1cc(C(=O)Nc2nc3ccc4nc(C)sc4c3s2)cc(OC)c1OC,-6.95% (inactive),–
C[C@@H]1C[C@H](C)CN(S(=O)(=O)c2cc(Cl)c(Oc3ccc([N+](=O)[O-])cc3Cl)c(Cl)c2)C1,-9.23% [at 11.4 µM] (inactive),–
CC(C)(C)NS(=O)(=O)c1ccc(NC(=O)c2cc(-c3ccccc3)nc3ccccc23)cc1,-25.5% (inactive),–
CCCn1c(=O)c2[nH]c(C3CCCC3)nc2n(CCC)c1=O,-26.8% (inactive),–
CCOC(=O)/C(=C/Nc1ccccc1)[N+](=O)[O-],-3.29% (inactive),–
Cn1cccc1C(=O)N1CCC2(CCN(C(=O)Nc3cccc(F)c3)CC2)CC1,21.8% (inactive),–
O=c1c(-c2cc(F)cc(F)c2)nc2cnc(N3CCOCC3)nc2n1C[C@H]1CCCO1,6.88% (inactive),–
COc1ccc(-n2c(C)n[nH]c2=O)cc1,28.8% (inactive),–
CC(=O)NNc1nc2ccccc2s1,-8.59% (inactive),–
CCOc1ccc(C(CC(=O)O)NC(=O)COc2ccccc2)cc1 (centres undefined),-1.92% (inactive),–
Oc1ccccc1C1Nc2cccc3cccc(c23)N1,21.6% (inactive),–
Cc1sc(N/N=C/C=C/c2ccccc2)nc1-c1ccccc1,-9.33% [at 11.4 µM] (inactive),–
CCOCCn1c(CN(Cc2ccccc2)Cc2ccccc2)nc2c1c(=O)[nH]c(=O)n2C,–,15.8 µM (active)

SMILES,"activity, negative = inhibition",AC50
CNC(=O)c1c(I)c(C(=O)NCC(=O)Nc2c(I)c(C(=O)O)c(I)c(C(=O)NCCO)c2I)c(I)c(N(C)C(C)=O)c1I,-1.74% [at 25.6 µM] (inactive),–
COc1ccc(CNC(=O)C(c2ccc(C)cc2)N(Cc2cccs2)C(=O)c2ccc3c(c2)OCCO3)cc1 (centres undefined),–,1 µM (active)
NCCn1c(=O)c(CCc2ccccc2)nc2cncnc21,–,15.8 µM (active)
Cc1noc(C)c1C(=O)N1CCC2(CC1)CN(c1ccccc1)C2,25% (inactive),–
CCCCNC(=O)CSc1nc2ccccc2c(=O)n1CCNC(C)=O,–,25.1 µM (active)
CCCCc1ccc(NC(=S)NCc2cccs2)cc1,-10% [at 2.29 µM] (inactive),–
Cc1ccc(C(C(=O)NCc2ccco2)N(C(=O)CNC(=O)c2cccs2)c2ccc(C)cc2)cc1 (centres undefined),–,1.12 µM (active)
Cc1cc(NC(=O)c2cc(C(C)C)on2)no1,–,inactive
Cc1cc(N)c2cc(NC(=O)Nc3ccc4nc(C)cc(N)c4c3)ccc2n1,-7.21% [at 11.4 µM] (inactive),–
NC(=S)Nc1ccc(Oc2ccc(NC(N)=S)cc2)cc1,–,4.47 µM (active)
COc1ccc(Nc2ncc3c(n2)CC(c2ccc(C)cc2)CC3=O)cc1 (centres undefined),–,8.91 µM (active)
CNc1ncnc2ccc(-c3ccccc3CN(C)C)cc12,–,7.94 µM (active)
Cc1ccc(C)c(Nc2nc3nonc3nc2N2CCOCC2)c1,-12.1% [at 2.29 µM] (inactive),–
CCCCc1c(O)nc(SCCN(C)C)n(-c2ccccc2)c1=O,-3.84% (inactive),–
NCCc1nc(-c2nc(C(=O)O)cs2)cs1,-14.8% [at 11.4 µM] (inactive),–
CNc1oc(C)nc1S(=O)(=O)c1ccc(C)cc1,-16.1% (inactive),–
Cc1ccccc1-c1nc(N2CCNCC2)c2ccccc2n1,–,25.1 µM (active)
C#CCOC(=O)NC(/C=C/CCCC)c1ccccc1 (centres undefined),–,12.6 µM (active)
COc1ccccc1NC(=O)CCN1C(=O)C2CC=C(Cl)CC2C1=O (centres undefined),–,14.1 µM (active)
CSc1nc(O)c(Cc2ccccc2)c(=O)[nH]1,-2.8% (inactive),–
CC(=O)Nc1sc2c(c1C(N)=O)CCCC2,-27.9% (inactive),–
NC(N)=N/N=C\c1ccc(C2CCNCC2)cc1,-4.2% [at 11.4 µM] (inactive),–
N#C/C(=C\c1ccc(O)c(O)c1)C(=O)c1ccc(O)c(O)c1,–,15.8 µM (active)

SMILES,"activity, negative = inhibition",AC50
O=C(CSc1nc2ccccc2c(=O)n1NC(=O)c1ccccc1)c1ccc(Cl)cc1,–,14.1 µM (active)
COc1ccc(Cc2nnc(NC(=O)Cn3cnc4c3c(=O)n(C)c(=O)n4C)s2)cc1OC,4.73% [at 2.29 µM] (inactive),–
Clc1ccc(-c2nnc(-c3ccc(Br)cc3)c(N3CCSCC3)n2)cc1,-17.3% (inactive),–
C[C@H](c1ccccc1)N1C(=O)[C@H]2[C@@H]3[C@H](O)[C@H](O)CC(=O)[C@H]3CC[C@H]2C1=O,-18.1% [at 11.4 µM] (inactive),–
CCN(Cc1cc(Cl)cc(C)c1O)Cc1c(O)ccc2ccccc12,-15.9% [at 11.4 µM] (inactive),–
O=C(COC(=O)c1ccccc1Nc1cccc(C(F)(F)F)c1)NCc1ccco1,–,22.4 µM (active)
CCN(CC)CCOC(=O)c1c(C)n(C)c2ccc(OC)cc12,-23.9% (inactive),–
O=S(=O)(c1ccccc1)N1CCC2(CCN(Cc3nccs3)CC2)CC1,-9.07% (inactive),–
COC(=O)c1ccc(-n2cncn2)c(F)c1,–,7.94 µM (active)
c1ccc(-c2ccc(N3CC[C@@]4(CCCNC4)C3)cc2)cc1,-22% (inactive),–
Cc1ccc(Nc2nc(-c3c(C)nc4ncccn34)cs2)cc1,–,25.1 µM (active)
CC(CC(=O)Nc1ccc(Cl)c([N+](=O)[O-])c1)c1ccccc1 (centres undefined),–,10 µM (active)
C[C@]12CC[C@H]3c4ccc(OC[C@H]5CO5)cc4CC[C@H]3[C@H]1CC[C@@H]2O,11.8% [at 11.4 µM] (inactive),–
CCCCCCCC/C=C\CCCCCCCC(=O)N[C@@H](CO)Cc1ccc(O)cc1,–,10 µM (active)
Cc1ccc(NC(=O)c2sc3ccccc3c2Cl)nc1,-27.9% (inactive),–
NCCC(=O)NCCc1cnc[nH]1,-7.06% [at 25.6 µM] (inactive),–
CC[C@@H](CS(=O)(=O)O)[N+](=O)[O-],-18% [at 11.4 µM] (inactive),–
CCc1ccc(-c2ccc(C(=O)C(F)(F)F)[nH]2)cc1,13.7% (inactive),–
COc1ccccc1NC(=O)c1ccc(-n2cccn2)nc1,0.809% (inactive),–
O=C(/C=C\NCC(=O)c1ccccc1)c1ccc(F)cc1,–,14.1 µM (active)
